# Assay outcomes: PubChem, National Center for Advancing Translational Sciences (NCATS)
# Compounds with a hit are over-represented: about 12% of the library has one in this group of screens.
# JMJD2A Tudor: blocks the human JMJD2A Tudor domain | O75164 | AlphaScreen JMJD2A-Tudor / H3K4me3 peptide binding | Potency, µM (series often up to 114 µM), for inactives: top-dose activity change, negative = inhibition, most hits filed as inhibitors | actives 4.4% (n = 390,000) | AID 504339; further: on the % scale 0 is the no-effect control and ±100 the full control effect; nearly all actives have a fitted effect of over 50% in size
# BAZ2B block: BAZ2B (human) inhibition | AlphaScreen BAZ2B-H3K14Ac peptide displacement | Potency, µM (series often up to 114 µM), without a hit: at the highest dose activity change, negative = inhibition, most hits filed as inhibitors | actives 4.4% (n = 360,000); further: on the % scale 0 is the no-effect control and ±100 the full control effect; nearly all actives have a fitted effect of over 60% in size
#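 Protein-peptide AlphaScreen: BAZ2B 50 nM, b-H3K14Ac 50 nM, 1x PBS pH 7.4 + 0.01% Tween-20. Preincubation 30 min RT; cpd 30 min RT (top 110 uM); beads 20 min RT, light-protected.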
# Sfp PPTase inh: Sfp phosphopantetheinyl transferase inhibition | Biochemical Sfp PPTase activity, qHTS | actives 3.5% (n = 310,000) | Q9F4F7 | Potency, µM, inactives show largest response in the series, negative = inhibition, most hits filed as inhibitors | AID 1490;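 further: the enzyme is Sfp with the accession as filed and its product quenches rhodamine fluorescence; 0% = enzyme reaction without inhibitor and -100% = no enzyme wells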
#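 Buffer: 50 mM Hepes-Na pH 7.6, 10 mM MgCl2, 0.01% Nonidet P-40, 0.01% BSA. Enzyme 15 nM, pre-exposed to compound 15 min; substrates then added and fluorescence change tracked over 30 min.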
# G9a block: G9a (human) methyltransferase inhibition. Q96KQ7. Potency, µM (highest dose often 102 µM), for inactives: at the top dose activity, negative = inhibition, usual class: inhibitors. G9a H3K9 monomethylation, AlphaScreen, 2 h. AID 504332. actives 8.8% (n = 350,000); further: on the % scale 0 is the no-effect control and ±100 the full control effect; nearly all actives have a fitted effect of over 75% in size
#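 Step 1: enzyme (final 20 nM) with compound, 15 min RT. Step 2: substrate peptide 500 nM and SAM 20 uM, 2 h RT. Step 3: anti-H3K9me1 antibody and AlphaScreen beads, 10 min, then plate read.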
# HP1b binding inh: HP1-beta chromodomain-methylated histone interaction inhibition; Potency, µM (doses to about 114 µM), without a hit: at the highest dose activity change, negative = inhibition, hits mostly inhibitors; actives 0.56% (n = 390,000); AlphaScreen HP1-beta / biotin-H3K9me3 peptide binding; P83916; further: nearly all actives have a fitted effect of over 70% in size
#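 HP1-beta protein (50 nM final) preincubated 30 min at room temperature with biotinylated H3(1-18)K9me3 peptide (50 nM) in PBS pH 7.4, 0.01% Tween-20, then compound added for 30 min. AlphaScreen streptavidin donor/nickel chelate acceptor beads (10 ug/mL final), 30 min dark, luminescence read.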
# L3MBTL1 inh: L3MBTL1 (human) inhibition. AlphaScreen L3MBTL1–H3K9me1 peptide binding. AID 485360. Potency, µM (series often up to 57.1 µM), for the others: top-dose activity, negative = inhibition, usual class: inhibitors. actives 0.66% (n = 230,000). Q9Y468; further: on the % scale 0 is the no-effect control and ±100 the full control effect; nearly all actives have a fitted effect of over 60% in size
#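 AlphaScreen assay: L3MBTL1 (50 nM final) was preincubated 30 min at room temperature with biotinylated H3(1-15)K9me1 peptide (75 nM final), then 30 min with library compounds; streptavidin donor and nickel chelate acceptor beads (10 ug/mL final) added, 30 min dark.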
# * hit, by the source's call; u = inconclusive; x = no result given; [ ] = dose if it differs, or a comment. The call rests on the fitted dose curve; in most records, active means well fitted curve in the direction sought with a large enough effect; inconclusive means small, poorly fitted or top-dose-only effect, or another doubt; inactive means no such curve, though single readings can be large; an effect the other way counts as inactive or inconclusive. Potency means the concentration at half of the fitted maximal effect.
SMILES,JMJD2A Tudor,BAZ2B block,Sfp PPTase inh,G9a block,HP1b binding inh,L3MBTL1 inh
Cc1nn(C(C)C(=O)NC2CCCCCC2)c(=O)c2nn(-c3ccccc3)c(C)c12 (stereo not drawn),-10.7%,-17.3%,8.7%,24.3%,52.9%,x
O=C(CSc1nnc(C2COc3ccccc3O2)o1)N1CCCC1 (stereo not drawn),-23.4%,-6.6%,u,8.91µM*,u,x
COc1ccccc1C(CNC(=O)CNC(=O)c1cccc(Cl)c1)N1CCCC1 (stereo not drawn),-11.7%,x,x,x,11.0%,x
OC(c1ccccc1)(c1ccccc1)C1CCN(C(=S)NC2CCCC2)CC1,-22.1%,-31.7%,16.3%,39.8µM*,-6.4%[57 µM],-4.3%
COc1ccccc1/C=C1\SC(=S)N(NS(=O)(=O)c2ccc(C)cc2)C1=O,u,50.1µM*,-15.1%,u,-17.8%,x
Cn1c(CSc2nc3ccccc3s2)n[nH]c1=S,31.6µM*,9.8%,5.1%,2.51µM*,-26.7%,4.2%
Cc1ccc(Cl)c2sc(NC(=O)CS(=O)(=O)c3ccc(Cl)cc3)nc12,-17.9%,-11.5%,x,-9.9%[59 µM],12.9%,x
CCCSc1n[nH]c(NC(C)=O)n1,-19.1%,-5.4%,-16.1%,u,20.6%,-1.6%
CC(C)Cc1nnc(NC(=O)CCS(=O)(=O)c2ccc(Cl)cc2)s1,-5.1%,-7.3%,1.2%,42.5%,40.0%,x
O=C(O)CCc1ccc(-c2ccc(Br)cc2)o1,56.2µM*,-35.8%,17.8µM*,15.8µM*,-36.1%,-2.3%
COc1ccc(S(=O)(=O)N/N=C(/C)c2ccc(C)o2)cc1,-17.7%,x,x,x,11.6%,x
CCc1cccc(NC(=O)C2CCN(S(=O)(=O)c3cccc(-c4noc(C)n4)c3)CC2)c1,-24.3%,-27.9%,x,-3.5%[59 µM],19.9%,x
Cc1cc(NS(=O)(=O)c2ccc(NC(=O)c3ccco3)cc2)nc(C)n1,-21.5%,5.6%,19.8%,u,41.2%,x
Cc1[nH]nc2c1C(c1ccsc1C)C(C#N)=C(N)O2 (stereo not drawn),-23.9%,1.3%,13.1%,79.4µM*,12.0%,x
COc1cc(/C=N/n2cnnc2-n2nc(C)cc2C)cc([N+](=O)[O-])c1O,-12.6%,-28.5%,-7.5%,-6.0%[59 µM],27.2%,-6.0%
CCN(CC)S(=O)(=O)c1cccc(NC(=O)CNC2CCCCCC2)c1,50.1µM*,79.4µM*,-9.3%,35.5µM*,1.6%,-5.4%
CCCn1c(C)nc2c(NCC3CCCN3CC)nc(C)nc21 (stereo not drawn),x,x,21.1%,x,x,x
COC(=O)/C=C/C(=O)N1CCN(c2ccccc2)CC1,-8.8%,7.1%,-7.4%,50.1µM*,30.3%,1.9%
CC(C)C1Cc2c(C#N)c(N)n(C)c(=S)c2CO1 (stereo not drawn),-12.3%,-12.6%,-4.6%,50.1µM*,25.3%,-2.5%
CCC(=O)Nc1ccc(NC(=O)CCc2ccccc2)cn1,-4.2%,-4.3%,27.8%,-17.5%,27.0%,-5.6%
COc1ccc(OCC(=O)NNC(=O)C(=O)N2CCCC2)cc1,-4.3%,u,-8.7%,20µM*,33.6%,11.1%
CO[C@@H]1COC(=O)[C@@H](CCSC)NC(=O)C/C=C\[C@@H](C)COC(=O)CCC[C@H]1C,x,x,0.4%,x,x,x
CN(C(=O)CN1C(=O)/C(=C/c2ccccc2F)SC1=S)C1CCS(=O)(=O)C1 (stereo not drawn),-3.4%,44.7µM*,6.6%,14.1%,52.1%,x
Cc1cs/c(=N\N=C2CCCCC2)n1Cc1ccco1,u,44.7µM*,5.7%,u,u,-29.2%
